The record followed here is PubChem BioAssay.

The target of assay [1] is Cell division control protein 42 homolog (Homo sapiens) (UniProt P60953). Briefly: activated mutant Cdc42 GTP-binding inhibitors, dose response, biochemical, multiplex bead flow cytometry, Bodipy-FL-GTP (AID 1333;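 active = fitted half-maximal concentration within the tested dose range, moderate curve steepness, a statistically real signal drop, and little compound fluorescence or tag-binding interference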).
Assay [2] shares this target. Description: wildtype Cdc42 GTP-binding inhibitors, dose response, biochemical, multiplex bead flow cytometry, Bodipy-FL-GTP (AID 1334;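 active = fitted half-maximal concentration within the tested range, moderate curve steepness, significant signal drop, and little compound fluorescence or bead-linkage interference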). The conditions noted are these: bead-based flow cytometry, Bodipy-FL-GTP binding to GST-Cdc42; at 100 µM (top of the series) unless noted. (In general: A flow cytometer gives signals particle by particle.)
Assay [3] concerns the target GTPase HRas (Homo sapiens) (UniProt P01112). Briefly: inhibitors of GTP binding to wildtype Ras, dose response, biochemical, multiplex bead flow cytometry (AID 1335;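 active = fitted half-maximal concentration within 10 nM to 100 µM, steepness 0.5 to 2, significant signal drop, low assay interference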). The conditions noted are these: bead-based flow cytometry, Bodipy-GTP binding to GST-Ras; at 100 µM (top of the series) unless noted.
Assay [4] deals with Ras-related protein Rab-7a (dog), GTP binding. Description: Rab7 GTP binding inhibitors, potency, dose response, biochemical, wildtype, multiplex bead flow cytometry (AID 1336; call rule not given here).
For assay [5], the target named is Ras-related C3 botulinum toxin substrate 1 (Homo sapiens) (UniProt P63000). Briefly: wildtype Rac1 GTP binding inhibitors, dose response, biochemical, multiplex bead flow cytometry (AID 1340). The conditions noted are these: GST-Rac1 beads, Bodipy-FL-GTP binding; at 100 µM (top of the series) unless noted.
The target of assay [6] is GTPase HRas (Homo sapiens) (UniProt P01112). Description: activated Ras mutant GTP binding inhibitors, dose response, biochemical, multiplex bead flow cytometry (AID 1341;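 active = dose-response curve with midpoint inside the tested range, moderate steepness, significant amplitude and little compound fluorescence or bead-attachment interference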;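 also: GST-tagged constitutively activated Ras mutant immobilized on beads and multiplexed with other GTPases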).

The structures appear in SMILES notation. For part of these data: Results with a measured potency or affinity are listed apart. Active and inactive are the calls of the source.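 The calls were made as follows, unless noted: active = dose curve with midpoint inside tested range, moderate steepness, plateau gap beyond fit error, low compound glow and bead-link interference; inactive = the rest.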

Chain of Cell division control protein 42 homolog (Homo sapiens) (P60953 whole entry, looked up): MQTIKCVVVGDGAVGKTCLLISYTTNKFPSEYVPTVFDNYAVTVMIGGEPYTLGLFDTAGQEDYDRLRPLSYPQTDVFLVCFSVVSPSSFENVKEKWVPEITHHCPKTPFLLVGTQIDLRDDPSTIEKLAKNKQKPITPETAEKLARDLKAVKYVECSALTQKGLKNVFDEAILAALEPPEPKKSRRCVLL
Chain of GTPase HRas (Homo sapiens) (P01112 whole entry, looked up): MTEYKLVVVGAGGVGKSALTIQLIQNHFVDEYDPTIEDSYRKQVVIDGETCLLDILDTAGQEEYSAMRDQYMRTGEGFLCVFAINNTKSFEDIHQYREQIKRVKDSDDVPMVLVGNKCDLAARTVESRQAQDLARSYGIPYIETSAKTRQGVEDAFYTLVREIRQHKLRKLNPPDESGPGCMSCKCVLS

On to `CCOC(=O)N1CCN(/C=C(\C#N)c2nc3ccccc3s2)CC1`, for which the outcome in assay [1], in assay [4] and in assay [6] was inactive. The fluorescence, percent of control (lower = inhibition) in assay [2] stood at 80.8%. This compound also gave a GTP binding, percent of control in assay [3] of 92.3%. The compound further gave a GTP binding signal, raw median fluorescence (lower = inhibition) (MCF (arbitrary fluorescence units)) in assay [5] of 240.
On to `O=c1cc(N2CCc3ccccc3C2)[nH]c(=O)n1-c1ccc(Cl)cc1`, for which the call in assay [1], in assay [4] and in assay [6] was inactive. In assay [2], the fluorescence, percent of control (lower = inhibition) worked out at 43.6%. Also, the GTP binding, percent of control in assay [3] stood at 92.9%. The same compound gave a GTP binding signal, raw median fluorescence (lower = inhibition) (MCF (arbitrary fluorescence units)) in assay [5] of 267.
For `O=S(=O)(Cc1ccc(Cl)cc1)c1ccccc1-c1nnc(-c2ccc(Cl)cc2)o1`, the outcome in assay [1], in assay [4] and in assay [6] was inactive. The same compound displayed a fluorescence, percent of control (lower = inhibition) in assay [2] of 84%. The GTP binding, percent of control in assay [3] stood at 160%. The GTP binding signal, raw median fluorescence (lower = inhibition) (MCF (arbitrary fluorescence units)) in assay [5] amounted to 172.
Consider `Cn1c(NC(=S)Nc2ccccc2)nc2ccccc21`, for which the compound was called inactive in assay [1], in assay [4] and in assay [6]. The fluorescence, percent of control (lower = inhibition) in assay [2] amounted to 51.8%. This compound yielded a GTP binding, percent of control in assay [3] of 63.9%. Further, in assay [5], the GTP binding signal, raw median fluorescence (lower = inhibition) (MCF (arbitrary fluorescence units)) was 0.
Take `COc1ccc(S(=O)(=O)n2oc(=O)cc2-c2ccccc2)cc1`: the compound was classed as inactive in assay [1], in assay [4] and in assay [6]. In assay [2], this compound had a fluorescence, percent of control (lower = inhibition) of 42.2%. In addition, the GTP binding, percent of control in assay [3] came out at 90.8%. In assay [5], this compound registered a GTP binding signal, raw median fluorescence (lower = inhibition) (MCF (arbitrary fluorescence units)) of 248.
Consider `O=C(Oc1c(Br)cc(C(=S)N2CCOCC2)cc1Br)c1ccc(Cl)cc1`, for which the result in assay [1], in assay [4] and in assay [6] was inactive. In assay [2], the fluorescence, percent of control (lower = inhibition) came to 29.7%. Also, the GTP binding, percent of control in assay [3] came out at 85%. Moreover, the GTP binding signal, raw median fluorescence (lower = inhibition) (MCF (arbitrary fluorescence units)) in assay [5] is 217.
With `Cc1ccc(Nc2cc(C(=O)O)c3ccccc3n2)cc1C`, the call in assay [1], in assay [4] and in assay [6] was inactive. The fluorescence, percent of control (lower = inhibition) in assay [2] was determined as 60.9%. In addition, in assay [3], the GTP binding, percent of control was found to be 84.7%. In assay [5], this compound gave a GTP binding signal, raw median fluorescence (lower = inhibition) (MCF (arbitrary fluorescence units)) of 31.9.
As to `COc1cccc(CNCc2sc(C(=O)O)cc2C)c1OC`, the result in assay [1], in assay [4] and in assay [6] was inactive. In addition, the fluorescence, percent of control (lower = inhibition) in assay [2] is 61.7%. Further, the GTP binding, percent of control in assay [3] was 80.7%. The GTP binding signal, raw median fluorescence (lower = inhibition) (MCF (arbitrary fluorescence units)) in assay [5] was determined as 35.
For `O=C(Cn1c(-c2cscn2)nc2ccccc21)Nc1cc(F)ccc1F`, the result in assay [1], in assay [4] and in assay [6] was inactive. Further, the fluorescence, percent of control (lower = inhibition) in assay [2] came out at 33.9%. For the same compound, in assay [3], the GTP binding, percent of control was found to be 75.9%. The compound further registered a GTP binding signal, raw median fluorescence (lower = inhibition) (MCF (arbitrary fluorescence units)) in assay [5] of 210.
For the compound `Cc1cc(C)c2sc(N(CCN(C)C)C(=O)c3cc(Cl)sc3Cl)nc2c1`, the call in assay [1], in assay [4] and in assay [6] was inactive. The fluorescence, percent of control (lower = inhibition) in assay [2] came to 33.6%. Further, the GTP binding, percent of control in assay [3] worked out at 78.8%. The GTP binding signal, raw median fluorescence (lower = inhibition) (MCF (arbitrary fluorescence units)) in assay [5] was 283.
Regarding `C/C(=C1/SC(=S)N(CCC(=O)O)C1=O)c1ccc(O)cc1`, the call in assay [1], in assay [4] and in assay [6] was inactive. Besides, the fluorescence, percent of control (lower = inhibition) in assay [2] stood at 29.5%. Further, the GTP binding, percent of control in assay [3] worked out at 80.9%. The same compound returned a GTP binding signal, raw median fluorescence (lower = inhibition) (MCF (arbitrary fluorescence units)) in assay [5] of 254.
`N#C/C(=C\c1ccncc1)c1nc2ccccc2[nH]1`: the compound was classed as inactive in assay [1], in assay [4] and in assay [6]. The same compound gave a fluorescence, percent of control (lower = inhibition) in assay [2] of 31%. In addition, the GTP binding, percent of control in assay [3] amounted to 81.6%. In addition, in assay [5], the GTP binding signal, raw median fluorescence (lower = inhibition) (MCF (arbitrary fluorescence units)) came to 273.
Take `O=C1/C(=C\c2ccc(-c3ccccc3Cl)o2)SC(=S)N1CC1CCCO1` (stereo not given): the outcome in assay [1], in assay [4] and in assay [6] was inactive. Besides, the fluorescence, percent of control (lower = inhibition) in assay [2] came to 29.8%. In assay [3], this compound had a GTP binding, percent of control of 35.9%. For the same compound, the GTP binding signal, raw median fluorescence (lower = inhibition) (MCF (arbitrary fluorescence units)) in assay [5] stood at 116.
In the case of `CC1(C)Cc2c(sc3c2C2=NCCN2C=N3)CS1`, the outcome in assay [1], in assay [4] and in assay [6] was inactive. In addition, the fluorescence, percent of control (lower = inhibition) in assay [2] was found to be 38.3%. This compound also yielded a GTP binding, percent of control in assay [3] of 86.3%. In assay [5], this compound gave a GTP binding signal, raw median fluorescence (lower = inhibition) (MCF (arbitrary fluorescence units)) of 280.
With `Cc1ccc(Nc2cc(C(=O)O)c3ccccc3n2)c(C)c1`, the call in assay [1], in assay [4] and in assay [6] was inactive. In assay [2], this compound came in with a fluorescence, percent of control (lower = inhibition) of 60.5%. Besides, the GTP binding, percent of control in assay [3] is 83.7%. For the same compound, in assay [5], the GTP binding signal, raw median fluorescence (lower = inhibition) (MCF (arbitrary fluorescence units)) came out at 33.1.
